MBNL1 CUG block – inhibitors of human MBNL1 binding to CUG repeat RNA; Q9NR56; TR-FRET MBNL1-His/biotin-(CUG)12 binding, 665/545 ratio; Potency, µM (highest dose often 57.5 µM), for inactives: at the top dose activity change, negative = inhibition, hits mostly inhibitors; 0.036% of 280,000 active; active = well fitted inhibition curve with a large enough effect in the signal ratio, with a control signal flat, not every such curve was filed as active; inconclusive = small, poorly fitted or top-dose-only effect, or effect the other way, or a change in a side signal; inactive = no such curve, though single readings can be large or run the other way; the % refers to the signal ratio; note: % is set by controls: 0 for no effect and ±100 for the full control effect
Target sequence (Q9NR56 whole entry, looked up): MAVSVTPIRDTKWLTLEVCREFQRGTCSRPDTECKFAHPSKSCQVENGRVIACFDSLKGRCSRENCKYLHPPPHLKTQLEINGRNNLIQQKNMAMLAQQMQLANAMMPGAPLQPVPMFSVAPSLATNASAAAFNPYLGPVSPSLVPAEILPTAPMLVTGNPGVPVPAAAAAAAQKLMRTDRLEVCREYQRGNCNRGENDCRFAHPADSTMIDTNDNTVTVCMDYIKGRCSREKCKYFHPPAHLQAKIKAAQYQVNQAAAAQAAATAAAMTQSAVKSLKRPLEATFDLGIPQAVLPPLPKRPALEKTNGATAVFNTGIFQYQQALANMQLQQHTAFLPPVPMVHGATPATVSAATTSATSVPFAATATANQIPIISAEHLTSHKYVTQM
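TR-FRET readout: Ex 340 nm, 665/545 nm emission ratio, normalized to buffer-only (basal) and MBNL1-(CUG)12 controls. Complex of MBNL1-His with Biotin-(CUG)12, compounds 92 nM–58 uM, incubated 60 min at room temperature.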
ASM inhibitor – inhibitors of human secretory acid sphingomyelinase; P17405; placental ASM, HMU-PC fluorogenic substrate, 60 min; Potency, µM (top dose mostly 57.5 µM), inactives show at the highest dose activity change, negative = inhibition, hits mostly inhibitors; 0.006% of 340,000 active; AID 504937; active = well fitted inhibition curve with a large enough effect; inconclusive = small, poorly fitted or top-dose-only effect; inactive = no such curve, though single readings can be large or run the other way
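qHTS format. ASM enzyme prepared from human placenta hydrolyses the fluorogenic substrate HMU-PC0 (9 uM final) over 60 min at 37 °C after a 10 min compound preincubation.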
Chronic BCR inh – blocks chronic active B-cell receptor signaling. ABC-DLBCL IkBa-CBG/CBR reporter, luminescence ratio, 4 h. Potency, µM (series often up to 46.1 µM), inactives show top-dose activity change, negative = inhibition, actives largely listed as inhibitors. 0.05% of 340,000 active; active = well fitted inhibition curve with a large enough effect in the signal ratio, with a control signal flat, not every such curve was filed as active; inconclusive = small, poorly fitted or top-dose-only effect, or effect the other way, or a change in a side signal; the % refers to the signal ratio;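 note: plate controls were basal doxycycline-induced cells for no effect and cells given 10 µM MG132 for full effect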
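Concentration-response series (up to 46 uM) were applied to TMD8 dual-reporter cells for 4 h at 37C with doxycycline. Green/red ratio, after filter-overlap correction, defined %Activity; red signal alone was normalised to basal cells and zero luminescence.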
gsp ag – gsp mutant agonism | gsp mutant cells, cAMP HTRF, 30 min | Potency, µM (top dose mostly 76.9 µM), for the others: top-dose activation (cAMP increase), most hits filed as activators | 0.13% of 340,000 active | AID 624287; active = well fitted activation curve with a large enough effect; inconclusive = small, poorly fitted or top-dose-only effect, or another doubt; inactive = no such curve, though single readings can be large or run the other way; cell line not stated here;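 note: phosphodiesterase inhibitor Ro 20-1724 added with compounds to block cAMP breakdown; nearly all actives have a fitted effect of over 60% in size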
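Cells in DMEM/10% FBS with G418 were pretreated with compounds in DMSO plus […] (300 uM stock) for 30 min at 37C. cAMP was measured by HTRF (cAMP-d2 plus anti-cAMP antibody-K) after 30 min at room temperature.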
gsp antag – antagonists of gsp mutant (McCune-Albright syndrome); gsp-mutant cells, cAMP HTRF, 30 min; Potency, µM (titrated, usually from 76.9 µM), for inactives: at the highest dose activity change, negative = inhibition, actives largely listed as inhibitors; 0.4% of 340,000 active; calls by dose curve; cell line not stated here;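 note: intracellular cAMP measured with PDE inhibitor Ro 20-1724 present during compound exposure; % is set by controls: 0 for no effect and ±100 for the full control effect; nearly all actives have a fitted effect of over 65% in size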
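Measurement of cellular cAMP by homogeneous time-resolved fluorescence following a 30 min compound exposure at 37C. The PDE inhibitor […] was present throughout; the assay buffer was DPBS with 0.05% BSA and 0.005% Tween 20.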
An asterisk follows results filed as active; i = inactive; u = inconclusive; x = no result given; [ ] = another dose, or the depositor's remark. Compounds with a hit are over-represented: about 0.62% of the library has one in this group of screens. Potency is the fitted concentration of half-maximal effect.

SMILES | MBNL1 CUG block | ASM inhibitor | Chronic BCR inh | gsp ag | gsp antag
O=C(O)c1cc(NC(=O)c2ccc3c(c2)C(=O)N(Cc2cccnc2)C3=O)cc(C(=O)O)c1 | u | 5% | -1% | 0% | 12%
COC(=O)c1cc(C(=O)OCC(=O)Nc2ccc(N3CCOCC3)cc2)cc([N+](=O)[O-])c1 | x | -2% | 4% | -42% | -4%
O=S1(=O)CCN(C2CCCC2)CC1 | x | x | x | -7% | x
Cc1ccc2[nH]c3c(N4CCN(Cc5ccc6c(c5)OCO6)CC4)ncnc3c2c1 | -2% | x | -4% | x | x
Cc1c(C(=O)Nc2cccc(C(F)(F)F)c2)oc2ccc(S(=O)(=O)N3CCOCC3)cc12 | -4% | 22µM* | -9% | u | u
CCCCNC(=O)c1sc(=S)n2c1[nH]c(=O)c1ccccc12 | -1% | -9% | 7% | 19% | 25µM*
C=CCNC(=S)NNC(=O)COc1cccc(Cl)c1 | -2% | -1% | 18µM* | -10% | 10%
CC(C)c1ccc(CN2CCC(Oc3ccc(C(=O)N4CCCC4)cc3)CC2)cc1 | 1% | 1% | 3% | u | 1%
Cc1nc2cc(NC(=O)c3ccc(S(=O)(=O)N(C)c4ccccc4)cc3)ccc2o1 | -3% | 6% | 4% | 2%[15.4 µM] | 32µM*
N=c1c(C(=O)NCc2ccc3c(c2)OCO3)cc2c(=O)n3ccccc3nc2n1CC1CCCO1 (stereo not given) | u | 121% | 13% | 28µM* | -2%
Cn1c(=O)c2c(nc(N3CCCCC3)n2CCCNC2=NCCCC2)n(C)c1=O | -4% | -1% | 3% | 13µM* | 21%
COc1ccccc1NC(=O)c1ccccc1Oc1ccccc1 | -7% | -3% | 27% | -7% | 5.6µM*
CC(C)CNC(=O)CSc1nnc(-c2cccc(S(=O)(=O)N3CCCCC3)c2)o1 | 4% | -2% | -1% | 1% | -13%
CN1C(=O)C(N=Nc2ccc([N+](=O)[O-])cc2)SC1=S (stereo not given) | x | -6% | x | u | 32µM*
O=S(=O)(Nc1nc2ccccc2nc1Nc1cccc(S(=O)(=O)N2CCCCC2)c1)c1ccccc1 | 5% | 256% | 6% | -45% | 35µM*
Cc1noc(C)c1C(=O)Nc1nc(-c2ccc([N+](=O)[O-])cc2)cs1 | 54% | -3% | 6% | -58% | 28µM*
O=C(NCC(c1cccs1)S(=O)(=O)c1cccs1)c1ccc(Cl)cc1 (stereo not given) | x | x | -4% | x | x
Cc1cccc(/C=N/NC(=O)c2ccc(NC(=O)c3cccc(Cl)c3)cc2)n1 | -4% | -1% | 24% | -1% | 2%
O=C(Nc1cccnc1Cl)C1=NN(c2ccccc2)C(=O)CC1 | -2% | 0% | u | 14% | 2%
O=C(N/N=C/c1ccc(-c2cccc([N+](=O)[O-])c2)o1)c1ccccc1O | 6% | -3% | u | -23% | 50µM*
COc1cccc(CC(=O)Nc2sc3c(c2C(N)=O)CCCC3)c1 | 78% | -1% | -11% | 35µM* | -3%
CN(c1cccc(NC(=O)c2ccc(N(C)S(=O)(=O)c3ccccc3)cc2)c1)S(C)(=O)=O | -10% | 0% | u | -28% | 25µM*
COc1ccccc1C(CNC(=O)c1cccc(S(=O)(=O)N2CCCc3ccccc32)c1)N(C)C (stereo not given) | x | 1% | x | u | 2%
Cc1ccc(NC(=O)CCCCCC2NC(=O)NC2C)cc1 (stereo not given) | 0.045µM* | -3% | u | -22% | -10%
COc1cccc(-c2csc(N3CCN(C(=S)NCC(C)C)CC3)n2)c1 | 10% | -4% | 0% | u | u
SMILES | MBNL1 CUG block | ASM inhibitor | Chronic BCR inh | gsp ag | gsp antag
Nc1nonc1-n1nnc(C(=O)N/N=C/c2ccc(F)cc2)c1-c1ccc2c(c1)OCO2 | -1% | 4% | 0% | 31% | 0%
CCC1(CC)Cc2ccccc2-c2nc(NN)[nH]c(=O)c21 | x | 85% | u | 6%[15.4 µM] | -19%
O=C(OCC(=O)N1CCC(Cc2ccccc2)CC1)c1cccnc1Cl | x | 3% | -5% | 3% | u
O=C(Nc1nc(-c2ccccc2)cs1)c1ccc(N2CCOCC2)c([N+](=O)[O-])c1 | 20% | u | u | -5%[15.4 µM] | 32µM*
COc1ccccc1OCCCCCc1c(C)n[nH]c1C | -2% | 1% | 0% | -13% | 35µM*
CCN1C(=O)[C@H]2[C@@H](c3ccc(-c4ccccc4)cc3)N3CCC[C@@]3(C(=O)OC)[C@H]2C1=O | x | -17% | 7% | -2% | 0%
CCCCCCN1C[C@@H](O)[C@H](n2cc(COC(=O)c3ccccc3)nn2)C[C@@H]1c1ccc(C)cc1 | x | x | x | -9% | x
O=C(COc1ccc(Cl)cc1)Nc1ncc([N+](=O)[O-])s1 | 49% | -2% | u | 3%[15.4 µM] | 35µM*
COc1ccc(C(=O)NCC(=O)n2nc(C)cc2C)cc1OC | -2% | 0% | 0% | 10µM* | 9%
Cc1ccc(C(C)C)c(OCC(=O)NN=C(CCl)CCl)c1 | 2% | x | 2% | x | x
O=S(=O)(Nc1c(S(=O)(=O)c2ccccc2)c2nc3ccccc3nc2n1C1CCCCC1)c1ccccc1 | x | i | u | -10% | -9%
O=C(CCN1CCN(Cc2ccccc2)CC1)NNC(=O)Nc1cccc(C(F)(F)F)c1 | 6% | -1% | u | -1% | -7%
CC[C@]12c3[nH]c4ccccc4c3CCN1C(=O)C(CC(=O)NCCC1=CCCCC1)C[C@@H]2C(=O)N1CCN(C(=O)c2ccco2)CC1 (stereo not given in full) | x | 2% | u | x | -11%
CC(=O)c1ccc(N2CCN(C(=O)CCCc3nc4ccccc4s3)CC2)cc1 | -1% | -2% | 1% | -5% | 32µM*
COc1ccc2[nH]c3c(NCCC4=CCCCC4)ncnc3c2c1 | -2% | -21% | u | -7%[15.4 µM] | 28µM*
CCCc1nc(N2CCOCC2)c(C#N)c2c1CCCC2 | -1% | 14% | 20% | -2% | -1%
O=C(Nc1ccccc1C(=O)Nc1nnc(C(F)(F)F)s1)c1ccccc1Cl | -2% | 6% | u | -11%[15.4 µM] | 32µM*
CCOC(=O)c1ccc(-c2ccc3oc(-c4ccsc4)cc(=O)c3c2)cc1F | x | 0% | u | x | 7.1µM*
CCOC(=O)c1[nH]c(=O)[nH]c1CSc1ccccn1 | -7% | 1% | -6% | u | 6%
CCCCNc1c(-c2ccc(OC)c(SC3CCCCC3)c2)nc2ccc(C)cn12 | x | 337% | 0% | u | 32µM*
O=C(COC(=O)CNC(=O)c1ccc(Br)o1)Nc1ccc2c(c1)OCCO2 | 12% | 1% | 1% | -114% | 50µM*
CC(C)NC(=O)Nc1ccc2c(c1)C(=O)N([C@@H](C)CO)C[C@H](C)[C@H](CN(C)S(=O)(=O)c1ccccc1)OCCCC[C@H](C)O2 | x | x | x | -30% | x
O=S(=O)(c1ccccc1)[C@@]1(c2ccc(Br)cc2)C[C@@H]2ON=C(c3cccc(Br)c3)[C@@H]2C1 | x | -5% | 1% | x | -7%
COCCOC(=O)c1[nH]c2c(c1C)C(=O)CC(c1cc(OC)ccc1OC)C2 (stereo not given) | 4% | 2% | 0% | -12% | 9%
Cc1ccc(C)c(-n2c3nc(=O)[nH]c(=O)c-3cc3cc([N+](=O)[O-])ccc32)c1 | x | 31% | u | 16% | 9%
